Compounds with a hit are over-represented: about 3.2% of the library has one in this group of screens.
Pol III holo inh – DNA polymerase III holoenzyme inhibition. reconstituted DNA polymerase III holoenzyme replication, biochemical. Potency, µM (highest dose often 57.1 µM). 71,000 compounds, 0.25% hits
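Reconstituted *E. coli* holoenzyme (0.35 nM Pol III, 1 nM beta, 154 nM SSB, 2 nM primase) was preincubated with compound for 15 min at RT. Synthesis on 1.4 nM ssM13Gori ran 35 min, then was stopped with PicoGreen/EDTA and read as dsDNA fluorescence.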
Caspase-1 inhib – caspase-1 (human) inhibition, allosteric or competitive; P29466; Caspase-1 enzyme, Ac-WEHD-AFC fluorogenic rate; Potency, µM (series often up to 57.5 µM), actives largely listed as inhibitors; 75,000 compounds, 0.03% hits
Caspase-7 inhib – allosteric or competitive inhibitors of human caspase-7; P55210; recombinant caspase-7, Ac-DEVD-AFC fluorescence rate; Potency, µM (highest dose often 57.5 µM), actives largely listed as inhibitors; 75,000 compounds, 0.02% hits; AID 889; active = well fitted inhibition curve with a large enough effect in the main read-out, with a control signal flat, not every such curve was filed as active; inconclusive = small, poorly fitted or top-dose-only effect, or a change in a side signal
Tau fil binding – binders of human tau filaments. 71,000 compounds, 2% hits. Potency, µM (highest dose often 57.1 µM). AID 596. recombinant tau filaments, thioflavin S fluorescence, 15 h; filaments grown with octadecylsulfate alongside compound. P10636;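 note: actives lower thioflavin S fluorescence by blocking filaments or displacing dye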
Target sequence (P10636 whole entry, looked up): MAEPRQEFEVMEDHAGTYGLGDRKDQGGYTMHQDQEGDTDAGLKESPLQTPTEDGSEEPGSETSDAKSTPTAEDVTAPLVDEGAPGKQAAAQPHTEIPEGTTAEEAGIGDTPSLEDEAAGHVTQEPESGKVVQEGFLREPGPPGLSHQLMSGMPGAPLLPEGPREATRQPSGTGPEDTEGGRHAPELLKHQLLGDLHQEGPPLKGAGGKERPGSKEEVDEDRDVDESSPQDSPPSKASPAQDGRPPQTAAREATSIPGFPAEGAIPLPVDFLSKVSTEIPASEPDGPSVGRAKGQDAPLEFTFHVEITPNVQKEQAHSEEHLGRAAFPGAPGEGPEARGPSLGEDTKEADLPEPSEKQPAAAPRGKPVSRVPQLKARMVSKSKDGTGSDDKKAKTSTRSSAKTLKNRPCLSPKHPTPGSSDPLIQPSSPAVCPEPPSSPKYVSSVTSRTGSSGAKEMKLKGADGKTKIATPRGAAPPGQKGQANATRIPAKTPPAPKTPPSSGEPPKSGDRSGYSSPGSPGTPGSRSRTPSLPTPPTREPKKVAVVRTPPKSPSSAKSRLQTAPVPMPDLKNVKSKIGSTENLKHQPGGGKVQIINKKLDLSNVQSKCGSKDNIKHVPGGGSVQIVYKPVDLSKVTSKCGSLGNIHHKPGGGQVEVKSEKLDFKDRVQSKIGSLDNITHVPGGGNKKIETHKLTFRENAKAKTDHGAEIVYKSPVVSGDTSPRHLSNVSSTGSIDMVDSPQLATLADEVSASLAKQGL
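His-tagged recombinant human tau (exons 2, 3, 10; 1 uM final) fibrillized with 30 uM sodium octadecylsulfate, 15 h at 37 C, in pH 7.4 HEPES buffer with 10 uM thioflavine S and 5 mM DTT. Reduced ThS fluorescence (450/510 nm) marks activity.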
15-hLO inh – inhibitors of human 15-lipoxygenase (ALOX15) | 74,000 compounds, 1.4% hits | purified 15hLO-1, xylenol orange hydroperoxide absorbance | Potency, µM (doses to about 57.1 µM), most hits filed as inhibitors; note: nearly all actives have a fitted effect of over 55% in size
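Inhibition is scored from a chromogenic endpoint. After 15 min enzyme-compound contact, arachidonic acid (50 uM final) reacts 6 min with 40 nM 15hLO-1 at room temperature, then Fe-XO reagent is added for 30 min and absorbance ratio recorded.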
Of the large screens only hits and unclear results are named; the others gave an inactive call; ! = not confirmed by another sample. Unless noted, calls come from the whole dose curve; as a rule, active = well fitted curve in the direction sought with a large enough effect; inconclusive = small, poorly fitted or top-dose-only effect, or another doubt; inactive = no such curve, though single readings can be large; an effect the other way counts as inactive or inconclusive.

CCCCOCCCn1c(-c2ccco2)nc2nc3ccccc3nc21	Caspase-7 inhib inconclusive, Tau fil binding 2µM, 15-hLO inh inconclusive (no result: Caspase-1 inhib)
c1ccc2c(c1)ccc1cc3c(ccc4ccccc43)cc12	none
COCCn1c(=N)c(C(=O)NCCc2ccccc2)cc2c(=O)n3cccc(C)c3nc21	Caspase-7 inhib inconclusive, Tau fil binding 3.16µM (no result: Caspase-1 inhib)
COc1ccc(C(=O)N2c3cc4c(cc3C(C)=CC2(C)C)OCO4)cc1	Tau fil binding 15.8µM
Nc1ccc(O)cc1C(=O)OCC(=O)C12CC3CC(CC(C3)C1)C2	15-hLO inh 12.6µM
N#CC1=C(N)C(C#N)(C#N)C(c2cccnc2)C2CCCC=C12 (stereo unspecified)	Caspase-7 inhib inconclusive, 15-hLO inh 25.1µM (no result: Caspase-1 inhib)
Cc1ccc(-c2nnc3sc(-c4ccncc4)nn23)cc1	Tau fil binding 25.1µM
O=C(CSc1nc2ccc(S(=O)(=O)N3CCOCC3)cc2[nH]1)N1CCOCC1	15-hLO inh 7.9µM
COc1ccc(Cn2c3nc4ccccc4nc3c3c(=O)n(Cc4ccco4)cnc32)cc1	Caspase-1 inhib inconclusive, Caspase-7 inhib inconclusive, Tau fil binding 15.8µM, 15-hLO inh inconclusive
O=C(O)c1oc(C(=O)O)c(C(=O)O)c1C(=O)O	none
Cc1ccc(-c2c3c([nH]c(=S)c2C#N)CCCC3)o1	Tau fil binding inconclusive, 15-hLO inh 10µM
Cc1c(N(C)CS(=O)(=O)O)c(=O)n(-c2ccccc2)n1C	15-hLO inh 25.1µM
Nc1cc(C(=O)O)c(O)c(S(=O)(=O)O)c1	Caspase-7 inhib inconclusive (no result: Caspase-1 inhib)
C[C@H](Br)C(=O)c1ccc2cc(Br)c3ccccc3c2c1	none
Cc1ccc2[nH]c(=O)c(C(c3nnnn3CC3CCCO3)N3CCc4ccccc4C3)cc2c1 (stereo unspecified)	Caspase-1 inhib inconclusive
COc1ccc(CN[C@H](C)C(=O)O)cc1	none
CCOC(=O)c1sc(NC(=O)CSc2ccccn2)c(C#N)c1C	none
CCC(C)c1ccccc1O (stereo unspecified)	none
CCOC(=O)c1sc(NC(=O)CSc2n[nH]c(-c3ccccc3)n2)c(C#N)c1C	Tau fil binding inconclusive, 15-hLO inh 13µM
Oc1ccc(-c2nc3ncccn3c2Nc2ccc3c(c2)OCO3)cc1	15-hLO inh 10µM
COc1ccc(/C=C(\C#N)C(N)=O)c(OC)c1	none
c1ccc(-c2nc3nc4ccccc4nc3n2Cc2ccco2)cc1	Tau fil binding 13µM
Cc1ccc(-n2nc(C)c3c2OC(N)=C(C#N)C3c2ccoc2)cc1 (stereo unspecified)	Tau fil binding 31.6µM
O=C(Nc1ccc2c(c1)Cc1ccccc1-2)[C@@H]1[C@H](C(=O)O)[C@]2(Cl)C(Cl)=C(Cl)[C@@]1(Cl)C2(Cl)Cl	15-hLO inh inconclusive
Cc1cccc(-n2cnc3c(c2=O)c2nc4ccccc4nc2n3Cc2ccco2)c1	Caspase-1 inhib inconclusive, Tau fil binding 12.6µM
C[C@H](CO)NC(=O)[C@H]1C[C@@H]1[C@H](NP(=O)(c1ccccc1)c1ccccc1)c1ccccc1	none (no result: 15-hLO inh)
N#Cc1cc(-c2ccccc2)nn1-c1ccccc1	15-hLO inh 15.8µM
COc1cccc2c1C(=O)c1c(O)c3c(c(O)c1C2=O)C[C@@](O)(C(C)=O)C[C@@H]3O[C@H]1C[C@H](N)[C@H](O)[C@H](C)O1	Pol III holo inh 0.158µM, Tau fil binding 0.126µM
CC[C@](N)(C(=O)O)C(C)C	none
CCOc1[nH]c(/N=C/c2ccco2)c(C#N)c1C#N	15-hLO inh 25µM
CCC(C)Nc1ccc(NC(C)CC)cc1 (stereo unspecified)	Caspase-1 inhib inconclusive, Tau fil binding 15.8µM, 15-hLO inh inconclusive
O=C(Nc1ccccc1)c1ccccc1O	none
Brc1ccc2[nH]c3nc(SCCN4CCOCC4)nnc3c2c1	Tau fil binding 13µM
Cc1nn2cc(-c3ccc(N)cc3)nc2s1	Tau fil binding 15.8µM
Cc1cccc(CNc2ncnc3ccc(-c4ccc(C(=O)N(C)C)cc4)cc23)c1	none
COc1ccc(NCc2nnc(SCC(=O)Nc3cccc(C)c3)o2)cc1	Tau fil binding 15.8µM
Cc1ccsc1C1C=C(c2cccc(Br)c2)Nc2ncnn21 (stereo unspecified)	Caspase-7 inhib inconclusive, 15-hLO inh 15.8µM (no result: Caspase-1 inhib)
Cc1ccc(OC2C(O)COC2/C=C/C#Cc2ccc(C(C)(C)C)cc2)cc1 (stereo unspecified)	15-hLO inh 3.2µM! (no result: Pol III holo inh, Tau fil binding)
CC(=O)OC[C@@H]1O[C@@H](O/N=C2/C[C@@H](O)[C@@H](O)[C@@H]3[C@@H]4C(=O)N(C5CCCCC5)C(=O)[C@H]4CC[C@H]23)[C@H](OC(C)=O)[C@H](OC(C)=O)[C@@H]1OC(C)=O	none (no result: Pol III holo inh, Tau fil binding)
CC(C)C1=CC2=CC[C@@H]3[C@@](C)(C(=O)O)CCC[C@]3(C)C2CC1 (stereo partly specified)	15-hLO inh 7.94µM (no result: Pol III holo inh, Tau fil binding)
Cc1ccccc1-c1ccc2ncnc(-n3ccnc3)c2c1	15-hLO inh inconclusive
CC(=O)O[C@H]1C2=CO[C@H](C)[C@H]3[C@H]4C5=C([C@H](O)[C@H]6O[C@@H]6C5=O)[C@H](O[C@H]4C)[C@@]23C(=O)[C@H]2O[C@@H]21	none (no result: Pol III holo inh, Tau fil binding)
C[C@H](NC(=O)/C(C#N)=C/c1ccc(O)c(O)c1)c1ccccc1	Tau fil binding inconclusive, 15-hLO inh 0.251µM
Cc1ccc(-c2nc3ncccn3c2Nc2ccc3c(c2)OCO3)o1	Tau fil binding 12.6µM
C[C@@H](CSC(=N)N)C(N)=O	none
CCN(CC)CCNC(=O)c1ccc(Cc2nc3ccccc3[nH]2)cc1	none (no result: Pol III holo inh, Tau fil binding)
COCCNC(=O)c1cc2c(=O)n3cccc(C)c3nc2n1C	none
O=C(NCCCN1CCOCC1)c1ccc(-n2c(=O)c(=O)[nH]c3ccccc32)cc1	none (no result: Pol III holo inh, Tau fil binding)
COc1cc2c(cc1OC)-c1cc(NCc3ccccn3)nc(=O)n1CC2	15-hLO inh 12.6µM
N#CC1=C(N)C(C#N)(C#N)C(c2ccc[nH]2)C2CCCC=C12 (stereo unspecified)	Caspase-7 inhib inconclusive (no result: Caspase-1 inhib)
N#CCCn1c(=O)c(-c2ccc(F)cc2)nc2cnc(N3CCNCC3)nc21	Caspase-7 inhib inconclusive (no result: Caspase-1 inhib)
Cc1cc(C)n(-c2nc3ccccc3nc2Nc2ccc3c(c2)OCO3)n1	Caspase-1 inhib inconclusive, Caspase-7 inhib inconclusive
O=S(=O)(c1ccc(F)cc1)N1CN(Cc2ccco2)c2nc3ccccc3nc21	Caspase-1 inhib inconclusive
CO[C@@H]1COC(=O)[C@H](C)NC(=O)[C@@H](C)COC(=O)[C@H](C)NC(=O)C/C=C\[C@H]1C	none (no result: Pol III holo inh, Tau fil binding)
N/N=C1/c2ccccc2N[C@H]1OC(=O)Nc1ccccc1	Pol III holo inh inconclusive, Tau fil binding 3.16µM
N#C/C(=C\c1ccc(O)c(O)c1)C(=O)Nc1ccccc1	15-hLO inh 3.16µM
CC(=O)[C@H]1CC[C@@H]2[C@]1(C)CC=C1[C@]23C=C[C@]2(C[C@H](O)CC[C@@]12C)[C@H](C(=O)O)[C@@H]3C(=O)O	none
Cc1ccc(-c2nc3ncccn3c2NC2CCCC2)o1	Tau fil binding 12.6µM
Cc1ccc(NC(=O)CSC2=C(C#N)C(c3ccc4c(c3)OCO4)C3=C(CCCC3=O)N2)c(C)c1 (stereo unspecified)	15-hLO inh 3.2µM
C=CCn1c(=N)c(C(=O)NCCCOC)cc2c(=O)n3cccc(C)c3nc21	Caspase-7 inhib inconclusive, 15-hLO inh 1.26µM (no result: Caspase-1 inhib)
COc1ccc(C2C(C(C)=O)=C(C)N=c3s/c(=C\c4ccc5c(c4)OCO5)c(=O)n32)c(OC)c1 (stereo unspecified)	Caspase-7 inhib inconclusive, Tau fil binding 4µM (no result: Caspase-1 inhib)

Screening data from PubChem.
